From PubChem
TROY signal inh = TROY signaling inhibition; Q293 LMP1-TROYcd NF-kB luciferase reporter, 4 h; inhibition, % at 10 µM; hit rate 0.98% among 360,000;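 active = compounds whose plate-normalised and pattern-corrected inhibition of the luciferase reporter signal at the single screening dose is 50% or more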
LMP1 NFkB inh = reduces LMP1-driven NF-kappaB luciferase signal; LMP1-induced NF-kappaB luciferase reporter cells, luminescence; inhibition, % at 12.5 µM; hit rate 0.69% among 350,000; in the data active = inhibition above about 41%; inconclusive = no clear call, values can overlap the other calls;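 also: 0% = neutral control wells and 100% = reference inhibitor control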
LGR2 inh = blocks bursicon-induced cAMP signaling via Drosophila LGR2. HEK293 LGR2, CRE-luciferase, bursicon-stimulated, 4 h. inhibition, % at 9.99 µM. hit rate 0.35% among 380,000. AID 720647;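 active = drop in luminescence signal, shown as inhibition above about 50% in the replicate tests, limit read from the data, passing the limit was not always enough; inconclusive = probably only some replicates passing the limit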;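 also: agonist challenge used bursicon conditioned medium at about half maximal strength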
EWS-Fli inh = inhibitors of EWS/Fli oncoprotein transcriptional activity | hit rate 0.67% among 350,000 | A673 NR0B1-luciferase reporter, viability-normalised | inhibition, % at 12.6 µM;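 active = mean inhibition of at least 50% after viability correction, with every replicate also passing that limit; inconclusive = mean reaches 50% but only one of two replicates passes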;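 also: firefly luciferase signal divided by Alamar Blue viability fluorescence both relative to DMSO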
TWEAK-Fn14 inh = blocks TWEAK-Fn14 interaction in a reporter cell assay. TWEAK-stimulated Fn14 reporter cells, luciferase luminescence, 8 h. inhibition, % at 10 µM. hit rate 2% among 360,000; in the data active = inhibition above about 50%
PAX8 inh HTS = inhibitors of PAX8 transcriptional activity in RMG-I cells | RMG-I TPO-luciferase reporter, SteadyGlo, 24 h | inhibition, % at 12.6 µM | hit rate 1.2% among 360,000 | AID 652154;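 active = mean replicate inhibition at least 60% with every replicate also reaching 60%; inconclusive = only one of the two criteria is met; inactive = mean below 60% and not all replicates reaching 60%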;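 also: luciferase light reporting Pax8 driven TPO promoter activity; plate controls were median of neutral control wells for no effect and mitoxantrone controls for full effect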
DNA binding = binds DNA displacing acridine orange | hit rate 2% among 640 | shares compounds with EWS-Fli inh | AID 720586 | salmon sperm DNA acridine orange fluorescence polarization | AC35, µM (doses to about 68 µM), for inactives: at the top dose activity change, negative = DNA binding;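 active = fitted curve reaches a 35% signal fall AC35 below twice the sample's top valid tested dose, actives reach about 48 µM in these data; inactive = the rest, including activity in the rising direction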;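 also: lower polarization ratio signals compound binding to DNA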
* = called active by the depositor; ? = inconclusive; . = not tested or not shown; [ ] = remark or other dose. Compounds with a hit are over-represented: about 3.2% of the library has one in this group of screens.

SMILES	TROY signal inh	LMP1 NFkB inh	LGR2 inh	EWS-Fli inh	TWEAK-Fn14 inh	PAX8 inh HTS	DNA binding
C[C@H]1CN([C@@H](C)CO)C(=O)Cc2cc(NC(=O)CCCCCC(=O)Nc3ccccc3N)ccc2O[C@H]1CN(C)Cc1ccc(C(F)(F)F)cc1	.	.	-14.1	55.9*	.	35.6	-7.6%
Nc1nc(N)c(-c2cccc(C(F)(F)F)c2)c(Cc2cccc(C(F)(F)F)c2)n1	9.7	7.5	4.7	57.5*	24.4	5.0	-3.2%
CCN(Cc1ccccc1)c1ccc(/C=N/N=C(N)N)cc1	34.2	-10.0	61.7*	57.3*	44.5	.	-12.4%
CCN1/C(=C/C=C/c2oc3ccc(-c4ccccc4)cc3[n+]2CC)Oc2ccc(-c3ccccc3)cc21	-0.7	43.5*	36.7	90.5*	55.9*	97.7*	22.4µM*
C[C@H]1CN([C@@H](C)CO)C(=O)c2cc(N(C)C)ccc2O[C@@H]1CN(C)C(=O)Nc1ccccc1	.	.	12.4	.	.	.	.
O=C1N=C(N2CCCCC2)S/C1=C\c1ccncc1	-20.5	3.0	6.1	3.1	1.3	-7.8	.
C[C@H]1CN([C@@H](C)CO)C(=O)Cc2cc(NC(=O)CCCCCC(=O)Nc3ccccc3N)ccc2O[C@H]1CN(C)Cc1ccc(Oc2ccccc2)cc1	.	.	-0.5	60.1*	.	17.5	-6.1%
C[C@H](CO)N1C[C@H](C)[C@@H](CN(C)C(=O)c2ccncc2)Oc2cc(C#CC3CC3)ccc2S1(=O)=O	.	.	7.6	-15.1	.	.	.
C/C(=N\N(c1ccccc1)c1ccccc1)c1ccco1	3.3	-9.8	14.4	58.5*	1.4	6.1	0.1%
O=C(C[C@@H]1C=C[C@H](NC(=O)Cc2cccnc2)[C@@H](CO)O1)Nc1ccccc1	.	.	17.6	-0.3	.	-2.3	.
C[C@@H]1CCCCO[C@@H](CN(C)Cc2ccc(Cl)c(Cl)c2)[C@@H](C)CN([C@@H](C)CO)C(=O)c2cc(NC(=O)Nc3ccc(F)cc3)ccc2O1	.	.	1.6	9.2	.	57.4	.
COC(=O)c1ccccc1-c1c2ccc(=N)cc-2oc2cc(N)ccc12	17.5	12.3	12.5	85.5*	53.0*	96.0*	<0.03µM*
C[C@@H]1CN([C@H](C)CO)C(=O)Cc2cc(NC(=O)CCCCCC(=O)Nc3ccccc3N)ccc2O[C@@H]1CN(C)CC1CCCCC1	.	.	-7.1	60.5*	.	-1.3	2.3%
S=c1[nH]nc(-c2cc(-c3ccccc3)n[nH]2)n1/N=C/C(Br)=C/c1ccccc1	-35.7	.	0.6	75.0*	75.4*	45.5	0.3%
O=C([C@H]1[C@H](CO)[C@H]2Cn3c(ccc(-c4ccccc4)c3=O)[C@@H]1N2)N1CCCCC1	.	.	-9.9	-9.1	.	-10.7	.
O=c1c(=NNc2ccccc2Cl)c(=O)c2ccccc12	66.7*	23.9	15.6	7.1	97.6*	.	.
C[C@@H]1CN([C@@H](C)CO)C(=O)c2cc(NC(=O)Cc3cn(C)c4ccccc34)ccc2O[C@H]1CN(C)C(=O)Nc1ccccc1	.	.	4.4	-1.6	.	6.6	.
CC(NC(=O)c1ccco1)c1nc(-c2ccc(C(C)(C)C)cc2)no1 (configuration not stated)	19.8	-6.5	-16.3	77.7*	57.3*	-37.8	-21.7%
Cc1ccc(C)c(C(=O)Cn2ncc(Cl)c(Cl)c2=O)c1	2.6	-98.1	-3.8	.	68.3*	.	.
C[C@@H]1CCCCO[C@H](CN(C)S(=O)(=O)c2cccs2)[C@H](C)CN([C@@H](C)CO)C(=O)c2cc(NS(C)(=O)=O)ccc2O1	.	.	4.8	-6.0	.	1.5	.
CN1CCN(c2ccc(NC(=O)c3ccco3)cc2Cl)CC1	50.3*	59.8*	6.7	-25.8	39.1	-124.2	.
N#C[C@@H]1[C@H](c2ccc(C#Cc3ccc(F)cc3)cc2)[C@@H](CO)N1C(=O)Nc1ccc(F)cc1	.	.	59.1*	75.3*	.	102.9*	1.0%
COc1ccc(S(=O)(=O)Nc2ccc3c(c2)C(=O)N([C@@H](C)CO)C[C@@H](C)[C@H](CN(C)S(C)(=O)=O)OCCCC[C@@H](C)O3)cc1	.	.	-6.8	-20.9	.	-35.5	.
CCCc1cc(C(=O)Nc2ccc(C(=O)c3ccccc3)cc2)n(C)n1	33.6	4.7	13.4	16.6	26.8	15.8	.
COc1ccc(NC(=O)N2CCCCN3[C@@H](CO)[C@H](c4ccc(C5=CCCCC5)cc4)[C@@H]3C2)cc1	.	.	-9.2	71.3*	.	-11.8	-2.3%
SMILES	TROY signal inh	LMP1 NFkB inh	LGR2 inh	EWS-Fli inh	TWEAK-Fn14 inh	PAX8 inh HTS	DNA binding
CN(C)c1ccc(/C=C/c2c([N+](=O)[O-])c(=O)n(C)c(=O)n2C)cc1	-0.3	6.0	13.0	-10.7	23.0	19.4	.
O=C(NCCO)c1cccc(Nc2nc(-c3ccccc3)c3cc(Cl)ccc3n2)c1	22.1	10.9	.	.	51.0*	.	.
C[C@H]1CN([C@@H](C)CO)C(=O)Cc2cc(NC(=O)CCCCCC(=O)Nc3ccccc3N)ccc2O[C@@H]1CN(C)Cc1ccc(-c2ccccc2)cc1	.	.	-16.6	-16.2	.	-1.6	.
COc1ccccc1/C=C/C(C)=O	-26.1	-9.6	7.6	.	-2.5	-9.2	.
CCOc1ccc(S(=O)(=O)N(C)c2ccc(OCC(=O)NC3=NCCS3)cc2)cc1	-18.6	0.9	-7.9	-14.1	8.9	-5.9	.
COc1ccc(CN(C)c2ncnc3sccc23)c(OC)c1OC	-8.0	20.9	-0.2	63.0*	21.6	23.3	-6.7%
CC(/C=N/n1c(-c2cccnc2)n[nH]c1=S)=C\c1ccccc1	18.9	4.0	.	.	5.6	11.0	.
O=C(NC1CCCC1)N[C@@H]1C=C[C@H](CC(=O)N2CCOCC2)O[C@H]1CO	.	.	-2.6	-6.0	.	7.9	.
N#C[C@H]1[C@H](c2ccc(C#Cc3ccccc3F)cc2)[C@@H](CO)N1C(=O)C1CCCCC1	.	.	33.9	66.2*	.	59.1	-14.3%[60 µM]
Cc1ccc(/C=C2\SC(=S)N(CCC(=O)NNC(=O)c3ccccc3O)C2=O)cc1	1.1	-4.4	25.6	51.3*	-17.0	-3.6	5.4%
C[C@@H]1CN([C@@H](C)CO)C(=O)c2cccc(NC(=O)CCCCCC(=O)Nc3ccccc3N)c2O[C@@H]1CN(C)Cc1ccc(Oc2ccccc2)cc1	.	.	-32.0	52.8*	.	25.9	-3.9%
C[C@@H]1CN([C@@H](C)CO)C(=O)Cc2cc(NS(=O)(=O)c3cccs3)ccc2O[C@H]1CN(C)Cc1ccc(Cl)c(Cl)c1	.	.	31.3	58.8*	.	.	-9.3%
CCCC(=O)Nc1ccc2c(c1)C(=O)N(C)C[C@H](OC)[C@@H](C)CN(CCc1ccccc1)[C@@H](C)CO2	.	.	23.6	10.7	.	.	.
Cc1c(Cl)cnc(NC(=O)COC(=O)c2ccc3ncsc3c2)c1Cl	-10.0	12.9	8.1	62.2*	23.9	22.5	-11.7%
N#C[C@H]1N[C@H](CO)[C@H]1c1ccc(C#Cc2ccc(F)cc2)cc1	.	.	-43.1	53.1*	.	-26.9	5.8%
